# Measured values taken from PubChem BioAssay (NCI).
# Compounds without any hit were thinned out: in the full panel of roughly 83,000, 20% have a hit.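 Plates (96-well) were seeded with cells, treated with compound at one concentration, and incubated for 48 hours before percent growth was determined.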 The source made the active and inactive calls. Rule for the calls: active = growth percent below 10; inactive = the rest.
# Tested on: SNB-75 CNS
# Assay: NCI-60 one-dose screen, 48 h (100 = growth as untreated, 0 = no growth, -100 = all killed)
# Conditions: 10 µM unless noted
row,SMILES,growth
1,CC1=C[C@@H]2c3c(c(O)c(O)c4oc5cc(O)cc(O)c5c(=O)c34)[C@@H](c3cc(O)c(O)c4oc5cc(O)cc(O)c5c(=O)c34)[C@@H]2C(C)(C)C1,16.7% (inactive)
2,Brc1c(-c2ccncc2)nc2n1CCS2,101% (inactive)
3,CC(C)(C)c1ccc(OCCOC(=O)CBr)cc1,84.6% (inactive)
4,NC(N)=Nc1ccc(/C=C2\C=Cc3ccccc32)cc1,52.7% (inactive)
5,O=C(Cc1ccccc1[N+](=O)[O-])c1ccc2c(c1)OCO2,91.3% (inactive)
6,N#Cc1c(N)nc(Nc2nc3ccccc3[nH]2)nc1-c1ccc(Cl)cc1,95.1% (inactive)
7,Oc1ccc(CN(Cc2ccc(C(F)(F)F)cc2)Cc2ccc(O)c3ncccc23)c2cccnc12,33.5% (inactive)
8,CCC(C)C1NC(=O)C(CC(C)C)NC(=O)C(C)NC(=O)C(C(C)C)NC(=O)C(CCCCN)NC(=O)C(CC(C)C)NC(=O)C(C(C)C)NC(=O)[C@H](C)NC(=O)C(C(C)CC)NC(=O)C(CCCN=C(N)N)NC(=O)C(CCCCN)NC(=O)C(CCCN=C(N)N)NC(=O)C(CCCCN)NC(=O)C([C@H](C)CC)NC(=O)C(CCCCN)NC1=O (stereo not given in full),28.8% (inactive)
9,COC(=O)c1ccc(C(=Nc2ccc(N(C)C(=O)CN3CCN(C)CC3)cc2)c2c(O)[nH]c3ccc(C(=O)OC)cc23)cc1,24.6% (inactive)
10,O=C(C(=O)N1CCOCC1)c1ccc(O[C@H]2O[C@H](CO)[C@@H](O)[C@H](O)[C@@H]2O)cc1,100% (inactive)

# Tested on: SNB-19 CNS
# Assay: as above
# Conditions: 10 µM unless noted
row,SMILES,growth
1,NCCCOc1cc2ccccc2cc1C(=O)Nc1ccc(Cl)cc1OC(=O)c1cc2ccccc2cc1OCCCN,-61.5% (active)
2,CCCCCCCCCCCCCCCCNC(=S)N/N=C/c1ccc(O)cc1O,89.1% (inactive)
3,CC1(C)N=C(N)N=C(N)N1c1cccc(CCCCOc2ccccc2)c1,32.4% (inactive)
4,CCCC(C)c1cc(Cc2cc(Cl)cc(Cl)c2O)c(O)c(Cc2cc(Cl)cc(Cl)c2O)c1 (stereo not given),24.2% (inactive)
5,Oc1ccc(Br)cc1/C=N/NC(=S)NC12CC3CC(CC(C3)C1)C2,45.3% (inactive)
6,Cc1ccc([C@@H]2C[C@H](O)Cc3ccccc3N2)s1,120% (inactive)
7,Cc1c(Cc2ccccc2)c(=O)oc2c(C)c(OCC(=O)n3nc(C#N)cc3N)ccc12,98.9% (inactive)
8,N#CCc1ncc(-c2ccc(C(F)(F)F)cc2)c(NC2CCCCCC2)n1,45.2% [100 µM] (inactive)
9,CCC1(CC)C(OC)NC(Br)=C(C#N)C1(C#N)C(N)=O (stereo not given),110% (inactive)
10,CC1(C)Oc2cc3oc(=O)ccc3cc2C[C@@H]1OCCOS(=O)(=O)c1ccc(C#N)cc1,96.5% (inactive)
11,CC(C)CCCCCOC(=O)c1ccccc1SSc1ccccc1C(=O)OCCCCCC(C)C,103% (inactive)
12,C=C(NC(=O)[C@H](C(C)C)N(C)c1cccc2[nH]ccc12)C(=O)OC,103% (inactive)
13,O=C(NC1CCN(Cc2ccccc2)CC1)c1cc(-c2cccnc2)nc2ccc(Cl)cc12,91.4% (inactive)
14,Cc1c(CN(C)C)cc(C(C)C)cc1C(C)C,102% (inactive)
15,Nc1ccc(S(=O)(=O)c2ccc(NO)cc2)cc1,97.1% (inactive)
16,CCOC(=O)C1=C(C(F)(F)F)NC(=S)NC1CN1C(=O)c2ccccc2C1=O (stereo not given),112% (inactive)
17,CC(=O)NCCN,98.8% (inactive)
18,COc1ccc(Cn2cc3c(c2)-c2oncc2CC3)cc1OC,42% (inactive)
19,Cc1ccc(C(=O)Nc2ccc(CN3CCN(C)CC3)c(C(F)(F)F)c2)cc1C#Cc1cncc2ncccc12,-99.3% (active)
20,Cc1nc2c(nnn2-c2ccccc2)c2nc(-c3ccc(Cl)cc3)oc(=O)c12,107% (inactive)

row,SMILES,growth
1,CC(=O)Nc1nc(C)c(C(=O)N/N=C/c2cccs2)s1,96.8% (inactive)
2,CCCC(CCC)Oc1ccc(CCCC2=C(O)c3ccccc3C(=O)C2=O)cc1,28.2% (inactive)
3,COc1ccc(-c2cc(C#N)c(NNC(C)=O)[nH]2)cc1,125% (inactive)
4,CCCCCCCCCCCCCCCCCC(=O)Nc1ccc(O)cc1,118% (inactive)
5,COc1ccc2c(N)ncc(C#Cc3cc(C(=O)Nc4ccc(CN5CCN(C)CC5)c(C(F)(F)F)c4)cnc3C)c2c1,-82.2% (active)
6,COC(=O)C1CC(=O)N(C(=O)Nc2ccc(Cl)cc2Cl)C1 (stereo not given),102% (inactive)
7,COC(=O)CC(=O)C(=O)OC,107% (inactive)
8,COc1ccc(C2=NN(C(=O)c3cc(-c4ccc(C)cc4)nc4ccccc34)C(c3cc(-c4ccccc4)nn3-c3ccccc3)C2)cc1 (stereo not given),83% (inactive)
9,O=C(Nc1cccc(Cn2c(=O)[nH]c3ccc(Oc4ncccn4)cc3c2=O)c1)c1ccc(Cl)cc1,58.5% (inactive)
10,CC(=O)Nc1ccc(CC#N)cc1Br,103% (inactive)
11,CC1=C[C@@H]2c3c(c(O)c(O)c4oc5cc(O)cc(O)c5c(=O)c34)[C@@H](c3cc(O)c(O)c4oc5cc(O)cc(O)c5c(=O)c34)[C@@H]2C(C)(C)C1,7.8% (active)
12,Brc1c(-c2ccncc2)nc2n1CCS2,103% (inactive)
13,CC(C)(C)c1ccc(OCCOC(=O)CBr)cc1,104% (inactive)
14,NC(N)=Nc1ccc(/C=C2\C=Cc3ccccc32)cc1,75.6% (inactive)
15,O=C(Cc1ccccc1[N+](=O)[O-])c1ccc2c(c1)OCO2,97.7% (inactive)
16,N#Cc1c(N)nc(Nc2nc3ccccc3[nH]2)nc1-c1ccc(Cl)cc1,107% (inactive)
17,Oc1ccc(CN(Cc2ccc(C(F)(F)F)cc2)Cc2ccc(O)c3ncccc23)c2cccnc12,30.8% (inactive)
18,CCC(C)C1NC(=O)C(CC(C)C)NC(=O)C(C)NC(=O)C(C(C)C)NC(=O)C(CCCCN)NC(=O)C(CC(C)C)NC(=O)C(C(C)C)NC(=O)[C@H](C)NC(=O)C(C(C)CC)NC(=O)C(CCCN=C(N)N)NC(=O)C(CCCCN)NC(=O)C(CCCN=C(N)N)NC(=O)C(CCCCN)NC(=O)C([C@H](C)CC)NC(=O)C(CCCCN)NC1=O (stereo not given in full),17.4% (inactive)
19,COC(=O)c1ccc(C(=Nc2ccc(N(C)C(=O)CN3CCN(C)CC3)cc2)c2c(O)[nH]c3ccc(C(=O)OC)cc23)cc1,55.3% (inactive)
20,O=C(C(=O)N1CCOCC1)c1ccc(O[C@H]2O[C@H](CO)[C@@H](O)[C@H](O)[C@@H]2O)cc1,109% (inactive)
